# Source: PubChem BioAssay (Tox21)
# Inconclusive results are not listed. A number with no mark means an inactive call. Calls of active or inactive are those of the source. The call rests on the fitted dose curve; in most records, active means well fitted cell-killing curve with a large enough effect in the repeat runs; inconclusive means weak or mixed curves, or effect the other way; inactive means flat fitted curve, though single readings scatter.
# Experiment: qHTS assay to identify small molecule antagonists of the constitutive androstane receptor (CAR) signaling pathway - cell viability counter screen (AID 1224837); further: nearly all actives have a fitted effect of over 45% in size
# Conditions: HepG2-CYP2B6-hCAR viability, CellTiter-Fluor, 23 h, co-treated with 50 nM CITCO; series mostly up to 92.4 µM; activity change, negative = cytotoxicity: at the top concentration
# Method in brief: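 Cytotoxicity counter-screen: CellTiter-Fluor fluorescence after 23 h compound exposure (15-point qHTS) in double-stable HepG2-CYP2B6-hCAR cells, with 50 nM CITCO added.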
# On the % scale 0 is the no-effect control and ±100 the full control effect.
Compound,"activity change, negative = cytotoxicity",Potency
CCC1(CCC(C)C)C(=O)NC(=O)NC1=O,2.15%,
Clc1ccccc1,2.69%,
CCCCC1C(=O)NC(=O)N(C2CCCCC2)C1=O (stereo unspecified),-11.6% [at 42.5 µM],
C[C@H](N)[C@H](O)c1ccc(O)c(O)c1,-14.7% [at 42.5 µM],
CCCN(CCC)c1c([N+](=O)[O-])cc(C(C)C)cc1[N+](=O)[O-],,inactive
CCOC(C(=O)OCCN(C)C)(c1ccccc1)c1ccccc1,-5.49% [at 42.5 µM],
O=C=NC1CCCCC1,-8.84%,
CCOP(=S)(OCC)SCSc1cc(Cl)ccc1Cl,8.82%,
CCCCCCCCCCCCN(C)C,2.31%,
O=C(O)c1cc(I)cc(I)c1I,5.33%,
CN1C(=O)CN=C(c2ccccc2)c2cc([N+](=O)[O-])ccc21,-5.84% [at 42.5 µM],
CCOP(=S)(OCC)Oc1ccc(S(C)=O)cc1 (stereo unspecified),0.874%,
CC(C)(c1ccccc1)c1cc(-n2nc3ccccc3n2)c(O)c(C(C)(C)c2ccccc2)c1,-3.09% [at 42.5 µM],
Cc1nnc(-c2ccccc2)c(=O)n1N,-1.78%,
O=CC=O,0.309%,
CCC1(CC)C(=O)NC(=O)NC1=O,-15.3% [at 42.5 µM],
CC(Cl)C(=O)O (stereo unspecified),0.245%,
O=S(=O)(Cl)Cl,9.88%,
COc1ccc(C(O)(c2cncnc2)C2CC2)cc1 (stereo unspecified),7.92%,
O=C(O)CCCOc1ccc(Cl)cc1Cl,,inactive
O=C1CC[C@@]2(O)[C@H]3Cc4ccc(O)c5c4[C@@]2(CCN3CC2CC2)[C@H]1O5,-0.291% [at 42.5 µM],
C=CCSSCC=C,-6.91%,
Nc1ccccc1C(=O)OCC(O)CO (stereo unspecified),3.55% [at 42.5 µM],
FC(F)OC(F)(F)C(F)Cl (stereo unspecified),0.422%,
COCc1cnc(C2=NC(C)(C(C)C)C(=O)N2)c(C(=O)O)c1 (stereo unspecified),0.266%,
Nc1cc(Cl)cc(C(=O)O)c1Cl,,inactive
